# Data: paper PMC7862700, “An all-to-all approach to the identification of sequence-specific readers for epigenetic DNA modifications on cytosine”
# Assays:
# Assay in all cases: DAPPL (digital affinity profiling via proximity ligation, sequencing); 10 mM Tris-HCl pH 7.5, 50 mM NaCl, 1 mM DTT, 4% glycerol, room temperature, 30 min; GST-TFs on glutathione beads, 16-mer random dsDNA library, 0.1% formaldehyde crosslink after washing; high values mean tight binding
# [1] = target: T1, FEV (Homo sapiens, UniProt Q99581 1-238); settings: protein: recombinant; tags: N-terminal GST; dsDNA, one strand shown
# T1 sequence: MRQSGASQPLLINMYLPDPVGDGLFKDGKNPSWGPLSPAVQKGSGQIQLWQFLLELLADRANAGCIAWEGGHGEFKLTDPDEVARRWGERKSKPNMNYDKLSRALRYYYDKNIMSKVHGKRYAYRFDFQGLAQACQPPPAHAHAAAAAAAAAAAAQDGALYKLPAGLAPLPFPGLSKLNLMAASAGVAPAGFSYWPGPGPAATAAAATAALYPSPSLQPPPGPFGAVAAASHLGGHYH
# In short: (§1)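 Sequencing on an Illumina NextSeq500 followed washing, crosslinking with 0.1% formaldehyde, proximity ligation (BsaI/T4 ligase, 1 h, 37 °C) and PCR amplification of pools that had been incubated for 30 min at room temperature with 200 nmole of a random double-stranded 16-mer DNA library in Tris/NaCl/DTT/glycerol buffer. Each pool held DNA-barcoded human transcription factors, expressed in yeast as GST fusions and captured on glutathione beads, plus a tag-only sample. Binding signal is a hexamer's read frequency for a factor divided by its frequency in the tag-only sample.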
# [2] = target: ETV5 (Homo sapiens, UniProt P41161 1-510); settings: protein: recombinant; tags: N-terminal GST; dsDNA, one strand shown
# In short: as §1
# [3] = target: HSF1 (Homo sapiens, UniProt Q00613 1-529); settings: protein: recombinant; tags: N-terminal GST; chain copies: 3; dsDNA, one strand shown
# In short: as §1
# [4] = target: T2, SPIC (Homo sapiens, UniProt Q8N5J4 1-248); settings: protein: recombinant; tags: N-terminal GST; dsDNA, one strand shown
# T2 sequence: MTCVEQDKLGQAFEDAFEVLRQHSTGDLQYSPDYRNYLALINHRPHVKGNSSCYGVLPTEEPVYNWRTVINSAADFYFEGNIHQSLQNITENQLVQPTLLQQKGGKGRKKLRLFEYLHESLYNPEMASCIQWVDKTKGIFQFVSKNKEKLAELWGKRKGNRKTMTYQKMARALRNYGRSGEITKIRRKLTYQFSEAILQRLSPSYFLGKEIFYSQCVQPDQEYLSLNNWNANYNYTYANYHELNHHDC
# In short: as §1
# [5] = target: ELF4 (Homo sapiens, UniProt Q99607 1-663); settings: protein: recombinant; tags: N-terminal GST; dsDNA, one strand shown
# In short: as §1
# [6] = target: T3, ELK4 (Homo sapiens, UniProt P28324-2 1-405); settings: protein: recombinant; tags: N-terminal GST; dsDNA, one strand shown
# T3 sequence: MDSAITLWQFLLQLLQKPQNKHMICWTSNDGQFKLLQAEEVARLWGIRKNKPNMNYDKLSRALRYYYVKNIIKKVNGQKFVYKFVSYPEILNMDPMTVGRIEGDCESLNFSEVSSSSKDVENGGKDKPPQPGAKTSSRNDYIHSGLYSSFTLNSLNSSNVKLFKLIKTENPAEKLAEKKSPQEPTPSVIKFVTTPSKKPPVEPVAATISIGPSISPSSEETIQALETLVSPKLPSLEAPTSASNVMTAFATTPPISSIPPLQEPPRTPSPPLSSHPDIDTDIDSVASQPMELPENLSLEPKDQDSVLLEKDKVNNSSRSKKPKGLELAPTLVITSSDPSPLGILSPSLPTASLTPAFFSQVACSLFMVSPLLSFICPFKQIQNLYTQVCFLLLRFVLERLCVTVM
# In short: as §1
# [7] = target: T4, ETV2 (Homo sapiens, UniProt O00321 1-342); settings: protein: recombinant; tags: N-terminal GST; dsDNA, one strand shown
# T4 sequence: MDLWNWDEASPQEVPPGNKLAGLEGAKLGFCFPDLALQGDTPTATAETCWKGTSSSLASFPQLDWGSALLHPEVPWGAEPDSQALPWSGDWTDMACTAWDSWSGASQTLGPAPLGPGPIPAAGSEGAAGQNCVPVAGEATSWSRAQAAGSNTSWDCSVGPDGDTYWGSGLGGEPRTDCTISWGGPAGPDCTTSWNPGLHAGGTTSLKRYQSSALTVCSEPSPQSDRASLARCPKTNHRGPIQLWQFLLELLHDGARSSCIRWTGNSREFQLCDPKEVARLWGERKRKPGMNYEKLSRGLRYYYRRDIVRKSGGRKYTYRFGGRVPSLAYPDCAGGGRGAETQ
# In short: as §1
# [8] = target: T5, ELF3 (Homo sapiens, UniProt P78545 1-371); settings: protein: recombinant; tags: N-terminal GST; dsDNA, one strand shown
# T5 sequence: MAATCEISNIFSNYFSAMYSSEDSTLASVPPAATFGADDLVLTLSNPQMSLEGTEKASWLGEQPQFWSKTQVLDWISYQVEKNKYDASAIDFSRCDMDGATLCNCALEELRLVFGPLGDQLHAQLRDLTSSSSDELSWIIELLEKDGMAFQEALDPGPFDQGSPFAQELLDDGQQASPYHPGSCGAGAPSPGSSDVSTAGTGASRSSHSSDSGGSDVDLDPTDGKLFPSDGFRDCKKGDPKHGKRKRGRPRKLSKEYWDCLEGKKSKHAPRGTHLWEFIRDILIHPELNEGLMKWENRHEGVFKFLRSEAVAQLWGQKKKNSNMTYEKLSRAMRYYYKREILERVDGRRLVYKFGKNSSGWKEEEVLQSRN
# In short: as §1
# [9] = target: CRX (Homo sapiens, UniProt O43186 1-299); settings: protein: recombinant; tags: N-terminal GST; dsDNA, one strand shown
# In short: as §1
# HSF1, sequence (Q00613 whole entry): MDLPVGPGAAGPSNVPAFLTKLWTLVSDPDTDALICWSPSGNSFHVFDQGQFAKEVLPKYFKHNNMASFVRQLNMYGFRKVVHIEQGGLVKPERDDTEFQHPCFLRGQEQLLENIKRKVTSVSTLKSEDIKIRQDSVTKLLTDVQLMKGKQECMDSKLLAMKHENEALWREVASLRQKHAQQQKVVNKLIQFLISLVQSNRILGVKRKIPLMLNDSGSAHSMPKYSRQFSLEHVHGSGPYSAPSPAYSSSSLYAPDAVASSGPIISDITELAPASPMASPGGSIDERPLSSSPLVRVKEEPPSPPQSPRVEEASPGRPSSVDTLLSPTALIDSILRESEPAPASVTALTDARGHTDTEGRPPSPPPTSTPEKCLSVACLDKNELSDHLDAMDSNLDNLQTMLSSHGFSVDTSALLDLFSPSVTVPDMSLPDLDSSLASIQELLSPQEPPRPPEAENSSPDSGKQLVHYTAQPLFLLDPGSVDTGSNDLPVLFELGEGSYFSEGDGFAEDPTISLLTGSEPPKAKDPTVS
# ETV5, sequence (P41161 whole entry): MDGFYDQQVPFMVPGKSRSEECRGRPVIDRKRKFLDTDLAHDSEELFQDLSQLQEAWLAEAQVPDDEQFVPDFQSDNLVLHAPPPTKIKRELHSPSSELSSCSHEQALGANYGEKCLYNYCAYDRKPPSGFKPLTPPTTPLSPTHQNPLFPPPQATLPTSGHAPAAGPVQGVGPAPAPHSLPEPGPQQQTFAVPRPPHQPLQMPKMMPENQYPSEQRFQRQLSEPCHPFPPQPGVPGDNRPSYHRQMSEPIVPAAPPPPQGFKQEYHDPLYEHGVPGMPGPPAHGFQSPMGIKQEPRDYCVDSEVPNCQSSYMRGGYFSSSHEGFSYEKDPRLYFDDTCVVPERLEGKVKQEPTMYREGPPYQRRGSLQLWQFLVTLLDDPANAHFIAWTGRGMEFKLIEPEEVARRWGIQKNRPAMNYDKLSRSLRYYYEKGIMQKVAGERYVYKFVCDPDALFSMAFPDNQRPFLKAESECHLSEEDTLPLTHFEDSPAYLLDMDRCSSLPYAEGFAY
# CRX, sequence (O43186 whole entry): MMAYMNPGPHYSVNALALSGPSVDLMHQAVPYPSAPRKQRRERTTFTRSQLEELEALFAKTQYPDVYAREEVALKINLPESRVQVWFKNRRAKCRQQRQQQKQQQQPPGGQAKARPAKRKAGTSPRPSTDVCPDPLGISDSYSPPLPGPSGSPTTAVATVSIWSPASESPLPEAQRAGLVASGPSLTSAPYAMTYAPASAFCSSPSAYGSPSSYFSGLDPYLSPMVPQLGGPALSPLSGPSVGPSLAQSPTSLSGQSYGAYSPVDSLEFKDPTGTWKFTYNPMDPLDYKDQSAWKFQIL
# ELF4, sequence (Q99607 whole entry): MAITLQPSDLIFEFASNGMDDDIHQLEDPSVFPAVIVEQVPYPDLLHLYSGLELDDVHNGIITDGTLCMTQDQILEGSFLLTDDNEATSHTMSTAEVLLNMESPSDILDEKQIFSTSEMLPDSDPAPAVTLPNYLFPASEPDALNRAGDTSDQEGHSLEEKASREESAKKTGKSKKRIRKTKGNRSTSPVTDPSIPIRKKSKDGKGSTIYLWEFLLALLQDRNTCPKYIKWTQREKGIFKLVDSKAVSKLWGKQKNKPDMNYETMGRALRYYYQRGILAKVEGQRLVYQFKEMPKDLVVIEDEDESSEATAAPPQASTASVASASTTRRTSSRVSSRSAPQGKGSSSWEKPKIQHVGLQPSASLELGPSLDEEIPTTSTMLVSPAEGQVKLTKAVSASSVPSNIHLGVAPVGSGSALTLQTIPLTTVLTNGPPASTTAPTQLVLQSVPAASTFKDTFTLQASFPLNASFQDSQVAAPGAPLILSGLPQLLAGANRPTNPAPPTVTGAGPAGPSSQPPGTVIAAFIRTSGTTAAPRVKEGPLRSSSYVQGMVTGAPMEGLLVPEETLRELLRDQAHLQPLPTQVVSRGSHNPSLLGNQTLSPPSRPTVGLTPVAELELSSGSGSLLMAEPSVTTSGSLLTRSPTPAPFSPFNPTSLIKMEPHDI
sequence,measurement,setting,value
CTTCCG,binding signal,[1],"10.5 fold enrichment (6-mer frequency, TF over GST control)"
same,binding signal,[2],"8.45 fold enrichment (6-mer frequency, TF over GST control)"
same,binding signal,[3],"1.57 fold enrichment (6-mer frequency, TF over GST control)"
same,binding signal,[4],"7.54 fold enrichment (6-mer frequency, TF over GST control)"
same,binding signal,[5],"7.4 fold enrichment (6-mer frequency, TF over GST control)"
same,binding signal,[6],"6.22 fold enrichment (6-mer frequency, TF over GST control)"
same,binding signal,[7],"7.7 fold enrichment (6-mer frequency, TF over GST control)"
same,binding signal,[8],"6.78 fold enrichment (6-mer frequency, TF over GST control)"
same,binding signal,[9],"1.27 fold enrichment (6-mer frequency, TF over GST control)"
